Screening data: PubChem, C. David Weaver Laboratory, Vanderbilt University
Shown is part of a subset that was picked to be rich in hits.
GIRK2 activ: activators of human GIRK2 potassium channels | P48051 | HEK293-GIRK2 thallium flux, Thallos fluorescence, MPD | calls only for hits at 25 µM | actives 0.05% (n = 63,000); call rule not given here
Target sequence (P48051 whole entry, looked up): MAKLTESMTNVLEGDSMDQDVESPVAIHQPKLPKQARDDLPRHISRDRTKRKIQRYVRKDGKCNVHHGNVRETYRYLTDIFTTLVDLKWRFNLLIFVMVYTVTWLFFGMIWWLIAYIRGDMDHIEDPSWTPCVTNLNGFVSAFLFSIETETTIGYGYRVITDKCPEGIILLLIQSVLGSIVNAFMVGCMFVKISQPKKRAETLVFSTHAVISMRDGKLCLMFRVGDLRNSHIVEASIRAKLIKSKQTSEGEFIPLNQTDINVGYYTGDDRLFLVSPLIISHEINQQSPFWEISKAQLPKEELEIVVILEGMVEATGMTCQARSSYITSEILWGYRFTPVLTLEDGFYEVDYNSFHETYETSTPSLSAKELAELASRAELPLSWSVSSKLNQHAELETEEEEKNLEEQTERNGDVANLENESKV
The depositor's hits bear a star.

Results for Cc1cnc(-n2nnc(C(=O)N3CCc4ccccc4C3)c2C)s1 ?
GIRK2 activ: inactive

What do the screens show for `CCOC(=O)Cn1c(=O)c2c(nc3n(-c4ccc(C)cc4)c(-c4ccccc4)cn23)n(C)c1=O`?
GIRK2 activ: inactive

Results for CCOC(=O)c1ccc(NC(=O)Cn2nc3ccc(Sc4ccccc4)nn3c2=O)cc1 ?
GIRK2 activ: inactive

Results for CCn1c(=O)c2c(nc3n(-c4ccccc4OC)c(-c4ccccc4)cn23)n(C)c1=O ?
GIRK2 activ: active

How did COc1ccccc1-n1nnc(C(=O)NCc2nc3ccccc3n2C)c1-c1ccccn1 do in these assays?
GIRK2 activ: inactive

What do the screens show for `CC(C)(Oc1ccc(Cl)cc1)C(=O)N1CCC2(CC1)OCCCO2`?
GIRK2 activ: inactive

Results for COCc1c(-c2nnc(Cc3ccc(Cl)cc3)o2)nnn1-c1ccc(F)cc1 ?
GIRK2 activ: inactive

How did COCCCNC(=O)CSc1nc(-c2ccccc2)[nH]c1-c1ccc(OC)cc1 do in these assays?
GIRK2 activ: inactive

Results for Cc1ccc(S(=O)(=O)c2c(C(=O)N3CCC(C)CC3)cnc3ccc(Cl)cc23)cc1 ?
GIRK2 activ: inactive

Results for O=C(Cn1ccc2ccccc21)NC1CCN(Cc2ccccc2)CC1 ?
GIRK2 activ: active

What do the screens show for `CCOC(=O)c1cn[nH]c1S(=O)(=O)N1CCN(c2ccc(C(C)=O)cc2)CC1`?
GIRK2 activ: inactive

What do the screens show for `CC(C)OC(=O)CCC/C=C\C[C@H]1C(=O)C[C@@H](O)[C@@H]1/C=C/[C@@H](O)COc1cccc(C(F)(F)F)c1`?
GIRK2 activ: inactive

How did Cc1ccc2c(c1)N(C(=O)Cn1cnc3c(sc4ncccc43)c1=O)CCO2 do in these assays?
GIRK2 activ: inactive

How did O=C(Cn1ccc2ccccc21)Nc1cc(N2CCN(Cc3ccccc3)CC2)ncn1 do in these assays?
GIRK2 activ: inactive

Results for COc1ccc(-c2c(C(F)(F)F)oc3cc(OCC(=O)OC(C)(C)C)ccc3c2=O)cc1 ?
GIRK2 activ: inactive

Results for CCc1ccc(S(=O)(=O)Nc2cnc(Oc3ccccc3F)nc2)cc1 ?
GIRK2 activ: inactive

Results for CN(Cc1ccccc1)S(=O)(=O)c1[nH]ncc1C(=O)O ?
GIRK2 activ: inactive

What do the screens show for `CCOC(=O)c1cnn2ccc(NC(=O)C34CC5CC(CC(C5)C3)C4)cc12`?
GIRK2 activ: inactive

What do the screens show for `O=C(NCc1ccccn1)c1csc(-n2cccc2)n1`?
GIRK2 activ: inactive

How did O=C(CCn1cnc2c([nH]c3ccccc32)c1=O)NCc1ccccc1Cl do in these assays?
GIRK2 activ: inactive

What do the screens show for `COc1ccc(S(=O)(=O)NCC(c2ccsc2)N2CCN(C)CC2)cc1F` (stereo unspecified)?
GIRK2 activ: inactive

How did COc1ccc(-c2cc3c(=O)n(CC(=O)Nc4ccc(Oc5ccccc5)cc4)ccn3n2)cc1OC do in these assays?
GIRK2 activ: inactive

How did O=S(=O)(NCC1(c2ccccc2)CCOCC1)c1ccc(Cl)cc1 do in these assays?
GIRK2 activ: inactive

How did Cc1ccccc1-n1nnc(C(=O)N2CCN(S(C)(=O)=O)CC2)c1-c1ccncc1 do in these assays?
GIRK2 activ: inactive

What do the screens show for `C#CCOCC1CCCN(S(=O)(=O)c2ccc(Cl)cc2)C1` (stereo unspecified)?
GIRK2 activ: inactive

How did O=C(c1nnn(-c2ccccc2Cl)c1-c1ccccn1)N1CCN(c2ncccn2)CC1 do in these assays?
GIRK2 activ: inactive

How did Cc1csc(NC(=O)c2nnn(-c3ccccc3Cl)c2-c2ccccn2)n1 do in these assays?
GIRK2 activ: active

Results for CC1CCN(S(=O)(=O)c2cccn(CC(=O)Nc3ccc(F)c(Cl)c3)c2=O)CC1 ?
GIRK2 activ: inactive

Results for COC(=O)CC1=CC(SCC(=O)Nc2ccccc2Br)=Nc2ccccc2N1 ?
GIRK2 activ: inactive

What do the screens show for `COC(=O)N1CCN(CCNC(=O)Cc2ccc(S(=O)(=O)C(C)C)cc2)CC1`?
GIRK2 activ: inactive

Results for CCN(CC)c1ccc(-c2noc(CN3CCCCC3C)n2)cn1 (stereo unspecified) ?
GIRK2 activ: active

How did COc1cccc2sc(N(C)CC(=O)Nc3nc4c(s3)CCCC4)nc12 do in these assays?
GIRK2 activ: inactive

What do the screens show for `CC(C)(Oc1ccc(Cl)cc1)C(=O)NCc1ccc(C(=O)c2cccs2)s1`?
GIRK2 activ: inactive

How did COC(=O)c1cc2c(=O)n3cccc(C)c3nc2n(CCO)c1=N do in these assays?
GIRK2 activ: inactive

How did O=C(Nc1nc(-c2ccco2)cs1)C1(c2ccccc2)CCOCC1 do in these assays?
GIRK2 activ: inactive

How did O=C(Nc1cc(Cl)ccc1O)C1COCC(=O)N1Cc1ccccc1 (stereo unspecified) do in these assays?
GIRK2 activ: inactive

How did CSc1ccccc1NC(=O)C(=O)NCC1(CO)CC1 do in these assays?
GIRK2 activ: inactive

Results for CCn1c(=O)c2c(nc3n(-c4ccc(OC)cc4OC)c(-c4ccccc4)cn23)n(C)c1=O ?
GIRK2 activ: inactive

What do the screens show for `O=c1c(=O)n(-c2ccccc2)ccn1Cc1nc(-c2ccc(Br)cc2)no1`?
GIRK2 activ: inactive
